In PubChem BioAssay (NCI):
About 83,000 compounds went through this panel and 20% of them were active in at least one assay; those are over-represented in the sample as a whole.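 The test compound was applied at a single concentration to cells in 96-well plates for 48 hours, and percent growth was recorded.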 Activity calls are given as the source filed them. The calls were made as follows: active = growth percent below 10; inactive = the rest.

Assays:
Assay in all cases: NCI-60 one-dose screen, 48 h (100 = growth as untreated, 0 = no growth, -100 = all killed)
SR leukemia = conditions: 10 µM unless noted
RPMI-8226 leukemia = tested on: RPMI-8226 leukemia
OVCAR-8 ovarian = tested on: OVCAR-8 ovarian
OVCAR-5 ovarian = tested on: OVCAR-5 ovarian
OVCAR-4 ovarian = tested on: OVCAR-4 ovarian
SK-OV-3 ovarian = tested on: SK-OV-3 ovarian
OVCAR-3 ovarian = tested on: OVCAR-3 ovarian
HS 578T breast = tested on: HS 578T breast
NCI/ADR-RES ovarian = tested on: NCI/ADR-RES ovarian
IGROV1 ovarian = conditions: 10 µM unless noted

Measured: growth

Cn1cc(-c2cc3nc(-c4c[nH]c5ccccc45)cc(N)n3n2)c2ccccc21
inactive: SK-OV-3 ovarian; 10 µM unless noted 43.2%
active: SR leukemia 8.18% | RPMI-8226 leukemia; 10 µM unless noted -21.9% | OVCAR-8 ovarian; 10 µM unless noted -73.6% | OVCAR-5 ovarian; 10 µM unless noted -39.4% | OVCAR-4 ovarian; 10 µM unless noted -39.9% | OVCAR-3 ovarian; 10 µM unless noted -76.3% | HS 578T breast; 10 µM unless noted -9.04% | NCI/ADR-RES ovarian; 10 µM unless noted -37.8%

CCOc1ccccc1[C@H]1C(C(=O)c2ccc(Cl)cc2)C2(N[C@@H]1c1ccccc1)C(=O)Nc1ccc(Br)cc12 (some centres not stated)
inactive: OVCAR-8 ovarian; 10 µM unless noted 12.1% | OVCAR-4 ovarian; 10 µM unless noted 13.7% | SK-OV-3 ovarian; 10 µM unless noted 24.4%
active: SR leukemia -45.6% | RPMI-8226 leukemia; 10 µM unless noted 5.23% | OVCAR-5 ovarian; 10 µM unless noted -20.8% | OVCAR-3 ovarian; 10 µM unless noted -4.84% | HS 578T breast; 10 µM unless noted -5.81% | NCI/ADR-RES ovarian; 10 µM unless noted -46.7%

COc1ccc(-c2cc(C(=O)OCc3ccc(Br)cc3)nn2-c2ccc(S(C)(=O)=O)cc2)cc1OC
inactive: SR leukemia 62.8% | RPMI-8226 leukemia; 10 µM unless noted 52.8% | OVCAR-8 ovarian; 10 µM unless noted 87.3% | OVCAR-5 ovarian; 10 µM unless noted 97.8% | OVCAR-4 ovarian; 10 µM unless noted 73.3% | SK-OV-3 ovarian; 10 µM unless noted 83.7% | OVCAR-3 ovarian; 10 µM unless noted 80.3% | HS 578T breast; 10 µM unless noted 65.4% | NCI/ADR-RES ovarian; 10 µM unless noted 78.3%

CC(C)(C)OC(=O)N1CCC2(CC1)Oc1ccccc1[C@H]1CC(c3ccc(Br)cc3)=NN12
inactive: RPMI-8226 leukemia; 10 µM unless noted 56.2% | OVCAR-8 ovarian; 10 µM unless noted 83.3% | OVCAR-5 ovarian; 10 µM unless noted 122% | OVCAR-4 ovarian; 10 µM unless noted 65% | SK-OV-3 ovarian; 10 µM unless noted 79.1% | IGROV1 ovarian 58.7% | OVCAR-3 ovarian; 10 µM unless noted 77.1% | HS 578T breast; 10 µM unless noted 91.5% | NCI/ADR-RES ovarian; 10 µM unless noted 83.7%

O=C(c1ccc(O)cc1)C1[C@H](c2ccccc2Br)[C@@H](c2ccccc2)NC12C(=O)Nc1ccccc12 (some centres not stated)
inactive: RPMI-8226 leukemia; 10 µM unless noted 31.4% | OVCAR-8 ovarian; 10 µM unless noted 30.2% | OVCAR-5 ovarian; 10 µM unless noted 56.7% | OVCAR-4 ovarian; 10 µM unless noted 48.3% | SK-OV-3 ovarian; 10 µM unless noted 70.5% | IGROV1 ovarian 26.6% | OVCAR-3 ovarian; 10 µM unless noted 20.7% | HS 578T breast; 10 µM unless noted 49.1% | NCI/ADR-RES ovarian; 10 µM unless noted 53.1%

CC/C(=C(\c1ccc(O)cc1)c1ccc(OCCN(C)C(=O)COCCNC(=O)Cc2ccc3c(c2)CN([C@@H]2CCC(=O)NC2=O)C3=O)cc1)c1ccccc1
active: HS 578T breast; 10 µM 7.64%
inactive: RPMI-8226 leukemia; 1 µM 83.7% | RPMI-8226 leukemia; 10 µM 51.8% | OVCAR-8 ovarian; 1 µM 67.7% | OVCAR-8 ovarian; 10 µM 15.1% | OVCAR-5 ovarian; 1 µM 94.7% | OVCAR-5 ovarian; 10 µM 65.5% | OVCAR-4 ovarian; 1 µM 91.3% | OVCAR-4 ovarian; 10 µM 38.7% | SK-OV-3 ovarian; 1 µM 81% | SK-OV-3 ovarian; 10 µM 57.8% | OVCAR-3 ovarian; 1 µM 85.9% | OVCAR-3 ovarian; 10 µM 54.8% | HS 578T breast; 1 µM 48.7% | NCI/ADR-RES ovarian; 1 µM 105% | NCI/ADR-RES ovarian; 10 µM 98.7%

CS(=O)(=O)c1ccc(-n2nc(C(=O)NCc3ccccc3)cc2-c2ccc(Cl)cc2)cc1
inactive: SR leukemia 76.7% | RPMI-8226 leukemia; 10 µM unless noted 56.8% | OVCAR-8 ovarian; 10 µM unless noted 89.9% | OVCAR-5 ovarian; 10 µM unless noted 105% | OVCAR-4 ovarian; 10 µM unless noted 71% | SK-OV-3 ovarian; 10 µM unless noted 104% | OVCAR-3 ovarian; 10 µM unless noted 99.7% | HS 578T breast; 10 µM unless noted 110% | NCI/ADR-RES ovarian; 10 µM unless noted 83.9%

C=CCn1c(O)c(N=Nc2nc(-c3cc4ccccc4oc3=O)cs2)c2ccccc21
inactive: SR leukemia 16.2% | RPMI-8226 leukemia; 10 µM unless noted 106% | OVCAR-8 ovarian; 10 µM unless noted 80.9% | OVCAR-5 ovarian; 10 µM unless noted 18.6% | OVCAR-4 ovarian; 10 µM unless noted 80.9% | SK-OV-3 ovarian; 10 µM unless noted 112% | OVCAR-3 ovarian; 10 µM unless noted 49.3% | HS 578T breast; 10 µM unless noted 27.5% | NCI/ADR-RES ovarian; 10 µM unless noted 91.6%

COc1ccc(-c2cc(C(=O)N=Nc3c(O)[nH]c4ccc(Cl)cc34)c3ccccc3n2)cc1
inactive: SR leukemia 53.1% | RPMI-8226 leukemia; 10 µM unless noted 102% | OVCAR-8 ovarian; 10 µM unless noted 22.1% | OVCAR-5 ovarian; 10 µM unless noted 42.5% | OVCAR-4 ovarian; 10 µM unless noted 23.7% | SK-OV-3 ovarian; 10 µM unless noted 78.1% | OVCAR-3 ovarian; 10 µM unless noted 44.2% | HS 578T breast; 10 µM unless noted 77.6% | NCI/ADR-RES ovarian; 10 µM unless noted 28.7%

C[C@H]1[C@@H](CC(=O)N[C@@H](Cc2coc3ccccc23)B(O)O)O[C@@H]2OC3(C)CC[C@H]4[C@H](C)CC[C@@H]1[C@@]24O3
active: RPMI-8226 leukemia; 10 µM unless noted -4.75% | OVCAR-5 ovarian; 10 µM unless noted -26.1% | OVCAR-3 ovarian; 10 µM unless noted 3.84% | HS 578T breast; 10 µM unless noted -0.841%
inactive: SR leukemia 29.6% | OVCAR-8 ovarian; 10 µM unless noted 47.1% | OVCAR-4 ovarian; 10 µM unless noted 33% | SK-OV-3 ovarian; 10 µM unless noted 58.8% | NCI/ADR-RES ovarian; 10 µM unless noted 19.5%
